“And” between values parts separate entries of the source, which are not always exact repeats. Equal values may be shown once. The source made the active and inactive calls.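 Rule for the calls, unless noted: active = compounds whose cell count with miR-34 switched on is under 0.7 times the count with it off; inactive = the rest.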
What was measured:
[1] = tested on: Aerobactin synthetase IucA (Klebsiella pneumoniae); assay: IucA aerobactin synthetase inhibitors, biochemical, Tocris library, absorbance (AID 1345561; call rule not given here;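 note: 100% = enzyme without compound and 0% = no enzyme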); details: purified IucA enzyme assay, absorbance (OD) read-out; stronger effect = lower value;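 tested at 8 µM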
[2] = sensitizers of A549 cells to miR-34 induction, primary screen, imaging, A549 dox-inducible miR-34, nuclei and caspase counts (AID 1347080); details: A549 miR-34 inducible, Hoechst nuclei count, 48 h
[3] = viability rescue of complex I mutant cybrids, primary screen, cell-based, galactose medium, ATP luminescence (AID 1645843;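 active = z-score of at least 1.8 in each of two replicates, scored against plate mean and spread of sample wells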;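 note: positive z means more ATP and so rescue of galactose-driven cybrid death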); details: complex I mutant cybrid cells, 72 h, stronger effect = higher value
[4] = stronger effect = lower value, cell number ratio, induced over uninduced
[5] = measured here: relative caspase fold change +Dox/-Dox
[6] = measured here: total cells with miR-34 induction, stronger effect = lower value
[7] = measured here: total cells without miR-34 induction

SMILES | remaining activity [1] | fold change [2, 4] | fold change [2, 5] | cell count [2, 6] | cell count [2, 7] | z-score [3]
O=c1[nH]c2cc(Cl)ccc2c(O)c1-c1cccc(Oc2ccccc2)c1 | 103% (inactive) | 0.963 (inactive) | 0.827 | 8760 | 9100 | 0.335 (inactive)
Cc1ccc(NC(=O)C(C)C)cc1C1CCN(Cc2ccc(Oc3ccc(F)c(F)c3)cc2)CC1 | 107% (inactive) | 1.03 (inactive) | 0.737 | 1330 | 1290 | -0.705 (inactive)
C/C(=N\NC(=O)[C@@H]1C(=O)NC[C@H]1c1ccccc1)c1cccc(Br)c1 | 103% (inactive) | 0.887 (inactive) | 1.69 | 8430 | 9510 | 0.375 (inactive)
Nc1nnc(Sc2ncc([N+](=O)[O-])s2)s1 | 119% (inactive) | 0.911 (inactive) | 4.18 | 3000 | 3290 | -1.04 (inactive)
O=C(NC1CCN(Cc2ccccc2)CC1)c1ccc(I)cc1 | 113% (inactive) | 0.862 (inactive) | 0.815 | 6720 | 7800 | -0.755 (inactive)
COc1ccc(-n2[nH]c3c4c(ncc3c2=O)CCCCC4)cc1 | 115% (inactive) | 0.906 (inactive) | 1.8 | 8550 | 9440 | 2.12 (active)
COC(=O)C(Cc1ccc(OCCn2c(=O)sc3cc(C(=O)c4ccccc4)ccc32)cc1)C(=O)OC | 104% (inactive) | 0.909 (inactive) | 1.26 | 8190 | 9020 | -0.89 (inactive)
O=C(N/N=C/c1ccccc1O)c1ccccc1O | 106% (inactive) | 0.984 (inactive) | 1.5 | 4010 | 4070 | -0.59 (inactive)
Cc1c(NC(=O)N2CCOCC2)ccc2c1c1ccccc1n2C(C)C | 122% (inactive) | 0.891 (inactive) | 1.37 | 8260 | 9270 | 1.14 (inactive)
Nc1ncnc2c1nc(Br)n2[C@@H]1O[C@@H]2COP(=O)(O)O[C@H]2[C@H]1O | 114% (inactive) | 0.96 (inactive) | 0.834 | 8030 | 8360 | -0.015 (inactive)
COc1cc2c(cc1OC)C(c1ccc(N)cc1)=NNC(=O)C2 | 103% (inactive) | 1.07 (inactive) | 0.53 | 4030 | 3760 | 0.045 (inactive)
CC(C)(C)c1cc(C(=O)/C=C/c2ccc(C(=O)O)cc2)cc(C(C)(C)C)c1 | 108% (inactive) | 1.11 (inactive) | 1.56 | 1370 | 1240 | -0.69 (inactive)
CNC(=O)[C@H]1O[C@@H](n2cnc3c(NCc4cccc(I)c4)ncnc32)[C@H](O)[C@@H]1O | 116% (inactive) | 0.865 (inactive) | 0.723 | 8280 | 9570 | 2.99 (active)
O=C(Cc1ccccc1)Nc1nc2ccc(Cl)cc2c2nc(-c3ccco3)nn12 | 112% (inactive) | 1 (inactive) | 0.707 | 7840 | 7820 | 0.635 (inactive)
COc1ccc(C2CC(c3c(O)cc(C)oc3=O)=NCCS2)c(OC)c1 (configuration not stated) | 98.6% (inactive) | 1.45 (inactive) | 2.3 | 1350 | 929 | -0.235 (inactive)
CC[C@]1(O)C[C@H]2CN(CCc3c([nH]c4ccccc34)[C@@](C(=O)OC)(c3cc4c(cc3OC)N(C)[C@H]3[C@@](O)(C(=O)OC)[C@H](OC(C)=O)[C@]5(CC)C=CCN6CC[C@]43[C@@H]65)C2)C1 | 123% (inactive) | 1.06 (inactive) | 0.382 | 1570 | 1480 | -0.65 (inactive)
Nc1nc(Nc2ccccc2)nc2c1ncn2[C@@H]1O[C@H](CO)[C@@H](O)[C@H]1O | 107% (inactive) | 0.978 (inactive) | 0.752 | 9880 | 10100 | -0.09 (inactive)
c1cc2c(cc1C1CCCCC1)c1c3n2CCNC3CCC1 (configuration not stated) | 102% (inactive) | 1.06 (inactive) | 1.07 | 430 | 406 | -1.23 (inactive)
C1CCC2(CC1)CCNCC2 | 105% (inactive) | 0.955 (inactive) | 1.56 | 9280 | 9730 | 0.34 (inactive)
CC(=O)c1ccc2c(c1)[C@@H]1C=CC[C@@H]1[C@H](c1cc3c(cc1Br)OCO3)N2 | 128% (inactive) | 1.21 (inactive) and 1.03 (inactive) | 0.332 and 1.3 | 2540 and 1820 | 2100 and 1760 | -0.965 (inactive)
CC1(C)CCC(C)(C)c2cc(C3(c4ccc(C(=O)O)cc4)OCCO3)ccc21 | 106% (inactive) | 0.895 (inactive) | 2.19 | 8580 | 9580 | 0.95 (inactive)
C[C@H](NC[C@H](O)CP(=O)(O)Cc1ccccc1)c1ccc(Cl)c(Cl)c1 | 111% (inactive) | 0.949 (inactive) | 1.04 | 8740 | 9210 | 0.06 (inactive)
c1ccc2nc(C3=NCCN3)cnc2c1 | 98.4% (inactive) | 0.983 (inactive) | 0.854 | 9150 | 9300 | 0.085 (inactive)
Cn1cccc1/C=C1\C(=O)NC(=O)c2ccccc21 | 129% (inactive) | 0.918 (inactive) | 1.16 | 8530 | 9300 | -0.415 (inactive)

SMILES | remaining activity [1] | fold change [2, 4] | fold change [2, 5] | cell count [2, 6] | cell count [2, 7] | z-score [3]
Oc1ccc(-c2nc3cc(O)cc(Br)c3o2)cc1 | 98.9% (inactive) | 0.904 (inactive) | 1.67 | 8500 | 9400 | 0.775 (inactive)
CCS(=O)(=O)N(C)[C@H]1c2cc(C#N)ccc2OC(C)(C)[C@@H]1O (racemic) | 119% (inactive) | 0.884 (inactive) | 1.36 | 9180 | 10400 | 0.85 (inactive)
CN(CCc1ccc(Cl)c(Cl)c1)CC(O)COc1ccc(NS(C)(=O)=O)cc1 (configuration not stated) | 107% (inactive) | 0.951 (inactive) and 0.956 (inactive) | 1.56 and 0.961 | 4180 and 6530 | 4390 and 6830 | 0.67 (inactive)
N[C@@H](Cc1cc(CP(=O)(O)O)cc(-c2ccccc2Cl)c1)C(=O)O | 118% (inactive) | 0.967 (inactive) | 1.52 | 9360 | 9670 | 0.225 (inactive)
CC1=C(C(=O)OCCN(Cc2ccccc2)c2ccccc2)C(c2cccc([N+](=O)[O-])c2)C(P2(=O)OCC(C)(C)CO2)=C(C)N1 (configuration not stated) | 131% (inactive) | 0.992 (inactive) | 1.07 | 4790 | 4830 | -0.9 (inactive)
O[C@H](CNC[C@@H](O)[C@H]1CCc2cc(F)ccc2O1)[C@@H]1CCc2cc(F)ccc2O1 | 101% (inactive) | 1.03 (inactive) | 0.967 | 3230 | 3140 | -0.5 (inactive)
NC(C(=O)O)c1cc(O)cc(O)c1 (configuration not stated) | 101% (inactive) | 0.987 (inactive) | 0.844 | 9310 | 9430 | -0.435 (inactive)
CS(=O)(=O)Nc1c(O)ccc2c1CCCC2C1=NCCN1 (configuration not stated) | 114% (inactive) | 1 (inactive) | 0.792 | 9080 | 9050 | -0.21 (inactive)
O=C(/C=C/c1ccccc1)NC(NC(=S)Nc1cccc2cccnc12)C(Cl)(Cl)Cl (configuration not stated) | 124% (inactive) | 1.01 (inactive) | 1.71 | 4630 | 4560 | -0.47 (inactive)
CC[C@@H]1Cn2c(c3nc(-c4ccccc4)nc-3n(C)c2=O)N1 | 108% (inactive) | 0.901 (inactive) | 1.44 | 7600 | 8440 | -0.165 (inactive)
C[C@@H](NCc1cc(Br)cc2[nH]c(=O)c(=O)[nH]c12)P(=O)(O)O | 104% (inactive) | 0.887 (inactive) | 1.3 | 8900 | 10000 | -0.07 (inactive)
COc1ccc([C@H]2CNC(=O)C2)cc1OC1CCCC1 | 113% (inactive) | 0.966 (inactive) | 0.702 | 9600 | 9950 | -0.255 (inactive)
N[C@@H](CSS(=O)(=O)O)C(=O)O | 94.5% (inactive) | 0.893 (inactive) | 0.93 | 8240 | 9220 | -0.57 (inactive)
OCCNCCCOc1cccc(Cl)c1Cl | 98.9% (inactive) | 0.929 (inactive) and 0.971 (inactive) | 0.846 and 1.42 | 5820 and 3550 | 6260 and 3660 | -0.65 (inactive)
CC(C)(C)n1nc(-c2cccc3ccccc23)c2c(N)ncnc21 | 117% (inactive) | 0.947 (inactive) | 1.81 | 3180 | 3350 | -0.105 (inactive)
CC(C)c1ccccc1S(=O)(=O)c1cc(N)c2ncccc2c1[N+](=O)[O-] | 94.3% (inactive) | 0.871 (inactive) | 1.36 | 6170 | 7090 | -0.685 (inactive)
CCc1ccccc1OC[C@@H](O)CN[C@H]1CCCc2ccccc21 | 106% (inactive) | 0.986 (inactive) | 0.799 | 4870 | 4940 | -0.74 (inactive)
CCOC(=O)c1c(C)[nH]c2ccc3c(c12)CN1CCc2cc(OC)ccc2C1O3 (configuration not stated) | 112% (inactive) | 0.942 (inactive) | 0.667 | 3940 | 4180 | -0.785 (inactive)
O=Nc1ccc(O)c2ncccc12 | 118% (inactive) | 1.09 (inactive) | 1.32 | 2920 | 2670 | -1.02 (inactive)
CSc1ccc([C@H]2CN3CCC[C@H]3c3ccccc32)cc1 | 123% (inactive) | 0.927 (inactive) | 1.33 | 7680 | 8280 | -0.51 (inactive)
COc1cc(/C=C/c2ccc(OC)cc2OC)cc(OC)c1 | 117% (inactive) | 0.956 (inactive) and 0.973 (inactive) | 1.53 and 0.719 | 1820 and 3000 | 1910 and 3090 | -0.41 (inactive)
CC(C)Oc1ccc2c(=O)c3cc(C(=O)O)ccc3oc2c1 | 93.9% (inactive) | 1.01 (inactive) | 1.37 and 0.638 | 5920 and 8510 | 5860 and 8390 | 0.015 (inactive)
OC1CCC(Nc2nc(-c3ccccc3)nc3[nH]ccc23)CC1 (configuration not stated) | 112% (inactive) | 0.975 (inactive) | 1.31 | 8990 | 9220 | 1.67 (inactive)

Source: PubChem BioAssay
